# ChEMBL document CHEMBL1857833, “Screening and optimization of specific chemical series against human African Trypanosomiasis (HAT)”
# Out of some 4,400 compounds screened, about 390 (8.9%) showed an effect of 50% or more. For the sample, strong results were picked, then their nearest neighbours and some compounds at random.
# System: Trypanosoma brucei
# Test: DNDI: Inhibition of Human African Trypanosomiasis, SBRI 427, in vitro at 2 ug.mL-1
# Format: functional
row,SMILES,% inhibition
1,CCOc1ccc(-c2nc(CNC3C[C@@H]4C[C@H]([C@H]3C)C4(C)C)co2)cc1 (stereo partly drawn),78%
2,CC(CNCc1coc(-c2ccccc2Cl)n1)c1ccccc1 (stereo not drawn),-5%
3,O/N=C(\NCc1cccs1)c1ccc(Oc2ccc3ccccc3c2)nc1,-9%
4,CN(CC#N)Cc1coc(-c2cccs2)n1,-11%
5,Cc1ccc2cccc(Oc3cc(/C(=N/O)NC4CC(C)CC(C)(C)C4)ccn3)c2n1 (stereo not drawn),10%
6,COc1cc(-c2nc(CNCc3cccc4ccccc34)co2)cc(OC)c1OC,0%
7,CN(Cc1coc(-c2ccc(Br)cc2)n1)CC1OCCO1,11%
8,COc1ccc(CN/C(=N\O)c2cccnc2Oc2ccc(SC)c(C)c2)cc1,4%
9,Cc1ccccc1CNCc1coc(-c2ccc(O)cc2)n1,1%
10,Cc1cn(Cc2coc(-c3ccccc3Br)n2)c(C)n1,25%
11,CC1(C)[C@H]2CC[C@@H](CNCc3coc(-c4cccc(F)c4)n3)[C@@H]1C2,42%
12,CCCCCCC(C)NCc1coc(-c2ccccc2Br)n1 (stereo not drawn),28%
13,CC(C)(C)CN/C(=N\O)c1ccc(Oc2cc(Cl)ccc2Cl)nc1,99%
14,CCOc1ccc(Oc2cc(/C(=N/O)Nc3ccccc3)ccn2)cc1,24%
15,CCOc1ccccc1-c1nc(Cn2nc(N)cc2C)co1,5%
16,COc1cccc(-c2nc(CNCc3ccc(C(C)(C)C)cc3)co2)c1,5%
17,Cc1ccccc1-c1nc(CN(C)C2CCCCC2)co1,10%
18,FC(F)(F)CNCc1coc(-c2ccc(Cl)cc2Cl)n1,23%
19,CCCN(Cc1coc(-c2cc(OC)c(OC)c(OC)c2)n1)c1ccccc1,1%
20,CC1CCCN1/C(=N\O)c1ccc(Oc2ccc3ccccc3c2)nc1 (stereo not drawn),99%
21,Cc1cc(Oc2ccc(/C(=N/O)N3CCCCCC3)cn2)cc(C(C)C)c1,21%
22,Cc1ccc(N2CCN(Cc3coc(-c4cccc(F)c4)n3)CC2)cc1C,-4%
23,Clc1ccccc1-c1nc(CN2CCN(c3ncccn3)CC2)co1,-3%
24,O/N=C(\NCC1CCCCC1)c1ccnc(Oc2cccc3c2CCCC3)c1,96%
25,CC(C)C(C)NCc1coc(-c2ccc(C(C)(C)C)cc2)n1 (stereo not drawn),72%
26,COc1ccc(CN/C(=N\O)c2cccnc2Oc2ccccc2OC(C)C)cc1,-18%

row,SMILES,% inhibition
1,Cc1cc(N)nn1Cc1coc(-c2ccc(F)cc2)n1,12%
2,Cc1ccc(-c2nc(CN(C)c3cccc(C)c3)co2)cc1,21%
3,COc1ccccc1CN/C(=N\O)c1cccnc1Oc1cccc(C)c1C,7%
4,COc1cc(C)ccc1Oc1nc(C)ccc1/C(=N/O)NCC1CCCCC1,0%
5,O/N=C(/c1ccnc(Oc2cccc(F)c2)c1)N1CCC=N1,4%
6,O=Cc1nccn1Cc1coc(-c2ccc(F)cc2)n1,-8%
7,CSc1ccc(Oc2ccc(/C(=N/O)NCc3ccccc3F)cn2)cc1,95%
8,Cc1ccc(/C(=N/O)NCCC2CCCN2C)c(Oc2ccc3oc4ccccc4c3c2)n1 (stereo not drawn),13%
9,COc1ccc(Oc2nc(C)ccc2/C(=N/O)NC2CCC2)cc1,-19%
10,Cc1ccc(/C(=N/O)NCCN2CCCC2)c(Oc2cccc(F)c2)n1,-3%
11,Cc1cc(C)cc(Oc2ccc(/C(=N/O)N3C(C)CCC3C)cn2)c1 (stereo not drawn),6%
12,Cc1cccc(Oc2nc(C)ccc2/C(=N/O)NCC(C)C)c1,94%
13,COc1ccc(-c2nc(CNCc3ccc(OC)cc3OC)co2)cc1,4%
14,O/N=C(/c1ccc(Oc2ccc3ccccc3c2)nc1)N1CCC2CCCCC2C1 (stereo not drawn),28%
15,CC1CCCCN1Cc1coc(-c2cccc3ccccc23)n1 (stereo not drawn),3%
16,C=CCN(CC=C)Cc1coc(-c2ccc(OC)cc2)n1,1%
17,CCCN(CC1CC1)/C(=N\O)c1cccnc1Oc1ccccc1SC,30%
18,Cc1ccc(Oc2cc(/C(=N/O)N3CC(C)CC(C)C3)ccn2)c(C)c1 (stereo not drawn),22%
19,O/N=C(\NC1CCCC1)c1ccnc(Oc2ccc(F)c(Cl)c2)c1,96%
20,Cc1ccc(/C(=N/O)NCC2CC2)c(Oc2ccc3oc4ccccc4c3c2)n1,5%
21,c1ccc(CN2CCC(NCc3coc(-c4cccc5ccccc45)n3)C2)cc1 (stereo not drawn),14%
22,O/N=C(\NC1CCCC1)c1cccnc1OCc1ccccc1,53%
23,COc1ccc(Oc2cc(/C(=N/O)NC3CCC3)ccn2)cc1,100%
24,Cn1nc(C(C)(C)C)cc1NCc1coc(-c2ccc(C(F)(F)F)cc2)n1,-8%
25,COc1ccc(-c2nc(CN(C)c3ccc(OC)cc3)co2)cc1,6%
26,COc1ccc(Oc2ncccc2/C(=N/O)NCc2ccccc2OC)cc1,94%

row,SMILES,% inhibition
1,CCCN(CC1CC1)/C(=N\O)c1ccc(C)nc1Oc1cccc(C)c1,-4%
2,CCOc1ccccc1CN/C(=N\O)c1cccnc1Oc1ccc2oc3ccccc3c2c1,14%
3,CCOc1ccccc1CN/C(=N\O)c1cccnc1OC1CCC1,5%
4,CC1CCCCC1NCc1coc(-c2ccccc2Cl)n1 (stereo not drawn),-2%
5,Brc1ccc(-c2nc(CN3CCCC3)co2)cc1,1%
6,CCC(CC)N/C(=N\O)c1ccc(C)nc1Oc1cc(Cl)ccc1Cl,100%
7,C#CCN(C)Cc1coc(-c2ccc(Br)cc2)n1,4%
8,CCN(CC)c1cccc(Oc2ncccc2/C(=N/O)NCC2CC2)c1,6%
9,O/N=C(/c1cccnc1Oc1ccc(F)cc1)N1CCCCCC1,1%
10,CCN(Cc1ccccc1)Cc1coc(-c2ccc(OC)cc2)n1,-11%
11,COc1ccccc1Oc1ncccc1/C(=N/O)Nc1ccccc1,62%
12,CC(C)COc1ncccc1/C(=N/O)NC1CCC1,97%
13,COCCN/C(=N\O)c1cccnc1Oc1ccc(OC)cc1,8%
14,COc1ccc(Oc2ncccc2/C(=N/O)NCCSC)cc1,10%
15,O/N=C(/c1ccc(Oc2c(F)c(F)cc(F)c2F)nc1)N1CCN(c2ccc(F)cc2)CC1,22%
16,C=CCN1CCN(/C(=N\O)c2ccc(C)nc2OCc2ccccc2F)CC1,3%
17,O/N=C(\NCc1ccncc1)c1ccnc(Oc2ccc(F)c(F)c2)c1,8%
18,O/N=C(/c1ccc(Oc2cccc3ccccc23)nc1)N1CCCCCC1,25%
19,CCOc1ccccc1CN/C(=N\O)c1cccnc1Oc1ccc(C)c2c1CCC2,100%
20,O/N=C(\NCc1cccs1)c1ccc(Oc2c(F)c(F)cc(F)c2F)nc1,1%
21,Cc1ccc(-c2nc(CNC3CCCCCCC3)co2)cc1,71%
22,Cc1ccc(/C(=N/O)NC(C)C)c(OCc2ccccn2)n1,11%
23,CC(C)c1cccc(Oc2ccc(/C(=N/O)NCc3ccncc3)cn2)c1,100%
24,CCOc1ccccc1-c1nc(CN(c2ccccc2)C2CCCCC2)co1,-3%
25,CSc1ccc(Oc2cc(/C(=N/O)N3CC(C)CC(C)C3)ccn2)cc1 (stereo not drawn),18%
26,O/N=C(\NC1CCc2ccccc21)c1ccc(Oc2ccc3oc4ccccc4c3c2)nc1 (stereo not drawn),19%

row,SMILES,% inhibition
1,CCC(CC)N/C(=N\O)c1cccnc1OCC1CCCCC1,98%
2,COc1ccc(Oc2ncccc2/C(=N/O)NCc2cccc(OC)c2)cc1,-6%
3,CCC(CC)CNCc1coc(-c2ccccc2Br)n1,1%
4,CCc1nccn1Cc1coc(-c2cc(OC)c(OC)c(OC)c2)n1,9%
5,CSc1ccc(Oc2cc(/C(=N/O)NCC3CCCO3)ccn2)cc1 (stereo not drawn),6%
6,CC(C)c1ccc(N/C(=N\O)c2cccnc2OCc2ccccc2F)cc1,-12%
7,Cc1ccc(-c2nc(CN3CCN(C(=O)C4CCCO4)CC3)co2)cc1 (stereo not drawn),21%
8,COC(=O)C1CCN(/C(=N\O)c2ccc(C)nc2Oc2cccc3cnccc23)CC1,21%
9,Cc1ccc(Oc2cc(/C(=N/O)NCC(C)(C)C)ccn2)c(C)c1,96%
10,O/N=C(\NCc1cc(F)ccc1F)c1cccnc1Oc1ccc(F)cc1,-3%
11,c1ccc2c(-c3nc(CNCCN4CCOCC4)co3)cccc2c1,7%
12,Cc1cccc(N2CCN(Cc3coc(-c4ccccc4Cl)n3)CC2C)c1 (stereo not drawn),-10%
13,CCOc1ccc(-c2nc(CNCc3ccc(OC)cc3OC)co2)cc1,-17%
14,Cc1cc(C)cc(Oc2nc(C)ccc2/C(=N/O)N2c3ccccc3CCC2C)c1 (stereo not drawn),98%
15,c1ccc(CN2CCN(Cc3coc(-c4cccc5ccccc45)n3)CC2)cc1,18%
16,Cc1ccc(/C(=N/O)NCc2c(F)cccc2F)c(OCc2ccc(C(C)C)cc2)n1,16%
17,CCOc1ccc(-c2nc(CN3CCN(C(=O)c4ccco4)CC3)co2)cc1,0%
18,FC(F)(F)c1ccc(-c2nc(Cn3ccnc3-c3ccccc3)co2)cc1,-8%
19,C[C@@H]1C(NCc2coc(-c3ccccc3Br)n2)C[C@H]2C[C@@H]1C2(C)C (stereo partly drawn),100%
20,O/N=C(\NC1CCc2ccccc21)c1ccnc(Oc2cccc3cnccc23)c1 (stereo not drawn),18%
21,COc1ccc(Oc2ncccc2/C(=N/O)N2C(C)CCC2C)cc1 (stereo not drawn),-10%
22,COc1cc(C)ccc1Oc1nc(C)ccc1/C(=N/O)N1C(C)C=CC1C (stereo not drawn),-2%
23,Cc1ccc(/C(=N/O)NCC(C)C)c(Oc2ccc3ccccc3c2)n1,13%
24,CCc1nccn1Cc1coc(-c2ccc(Cl)cc2Cl)n1,22%
25,O/N=C(\NCc1cccnc1)c1cccnc1Oc1ccc(F)cc1Cl,14%
